# CHX counter – counter-screen hit for Shiga toxin inhibitors, cycloheximide; cell reporter, cycloheximide protein synthesis inhibition counterscreen; max response, %; hit rate 12% among 300,000; AID 2314; in the data active = max response mostly above about 13%, no sharp cut-off; inactive = mostly below about 14%; note: read at 38.3 µM for the half of the compounds with a filed dose; 0% is about no effect
# SARS PLpro yeast – inhibitors of SARS-CoV papain-like protease in yeast. S. cerevisiae expressing SARS-CoV PLpro, growth rescue. Potency, µM (series often up to 32.9 µM), for inactives: top-dose activity, positive = growth rescue, hits mostly activators. hit rate 0.19% among 330,000; calls by dose curve; note: potency is the fitted concentration of half-maximal effect; 0% is about no effect; nearly all actives have a fitted effect of over 55% in size
# NS1 function inh – inhibitors of influenza NS1 protein function; Potency, µM (series often up to 46.1 µM), inactives show at the top dose activity, positive = more growth; hit rate 0.4% among 270,000; AID 2326; calls by dose curve; note: potency is the fitted concentration of half-maximal effect; actives are rising curves; nearly all actives have a fitted effect of over 50% in size
#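 In this qHTS, NS1 from influenza A is expressed in budding yeast, where it slows growth. Cells are switched from glucose to 2% galactose medium (pH 6.0, -URA), treated with compound, and growth recovery is read at OD600.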
# Shiga inhibitor – Shiga toxin inhibition; Vero cells, Shiga toxin protein synthesis inhibition reporter; AID 2315; hit rate 9.2% among 290,000; inhibition, % at 38.7 µM; in the data active = inhibition mostly above about 28%, no sharp cut-off; inactive = mostly below about 43%; note: 0% is about no effect
# Pf growth 96h – P. falciparum growth inhibition at 96 hour, primary screen for plastid delayed-death inhibitors | P. falciparum luciferase reporter growth, 96 h | Potency, µM (series often up to 28.7 µM), for inactives: at the highest dose activity change, negative = inhibition, most hits filed as inhibitors | hit rate 6.9% among 320,000 | AID 504834; note: potency is the fitted concentration of half-maximal effect; % is set by controls: 0 for no effect and ±100 for the full control effect
#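 P. falciparum expressing integrated firefly luciferase grown in erythrocytes (2% hematocrit, 0.05% parasitemia final) with compounds for 96 hours at 37 C, 5% CO2. Growth inhibition read as loss of luminescence after adding luciferase detection reagent.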
# Pf growth 48h – P. falciparum growth inhibition at 48 hours (one generation) | P. falciparum luciferase growth in erythrocytes, 48 h | Potency, µM (top dose mostly 28.7 µM), without a hit: top-dose activity change, negative = inhibition, usual class: inhibitors | hit rate 5.9% among 310,000 | AID 504832; note: potency is the fitted concentration of half-maximal effect; % is set by controls: 0 for no effect and ±100 for the full control effect
#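 Growth was read as firefly luciferase luminescence after a 48 h, 37 C, 5% CO2 exposure of compounds to reporter-bearing P. falciparum cultures (0.1% parasitemia, 2% hematocrit final) in Albumax-supplemented RPMI 1640.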
# Starred values were filed as active, the others as inactive; i = inactive; ? = inconclusive; nt = no result given; + = active, no number; [ ] = another dose, or the depositor's remark. Shown are actives, neighbours in structure and some others; about 21% of the full set was active somewhere. Unless noted, calls come from the whole dose curve; as a rule, active = well fitted inhibition curve with a large enough effect; inconclusive = small, poorly fitted or top-dose-only effect, or another doubt; inactive = no such curve, though single readings can be large or run the other way.
SMILES,CHX counter,SARS PLpro yeast,NS1 function inh,Shiga inhibitor,Pf growth 96h,Pf growth 48h
Cc1cc(C)cc(NC(=O)CSc2nnc(CNC(=O)c3cccs3)o2)c1,5,3%,-6%,-20,70%,10%
CCOC(=O)Cc1csc(NC(=O)/C=C\c2ccccc2)n1,32*,-4%,nt,53*,?,178%
CCN1C(=O)C(CC(=O)N2CCN(C(c3ccccc3)c3ccccc3)CC2)N(CC)C1=O (centres undefined),0,1%,-20%,-9,?,12µM*
CCOC(=O)C1CCN(C(=O)CCc2c(C)nc3c(-c4ccc(F)cc4)c(C)nn3c2C)CC1,-1,-4%,6%,-12,10µM*,nt
CCOC(=O)N1CCN(C(=O)CNCc2cccs2)CC1,12,8%,-1%,14,21%,27%
COc1cc(OC)c(NC(=O)Cc2ccc(OC)c(S(=O)(=O)N3CCOCC3)c2)cc1Cl,0,7%,-7%,-9,?,?
Cc1nnc(NC(=O)C2CCN(S(=O)(=O)c3ccc(F)c(F)c3)CC2)o1,nt,6%,nt,nt,nt,nt
CC(=O)N1CC(C)Sc2ccc(S(=O)(=O)NCCc3ccc(C)cc3)cc21 (centres undefined),9,-9%,-24%,3,?,0%
O=c1[nH]c(C2CCCN(S(=O)(=O)c3cccc(Cl)c3)C2)nc2c1nnn2Cc1ccc2c(c1)OCCO2 (centres undefined),-3,-1%,20%,2,16%,?
O=C(CSc1nnc(NC(=O)c2ccccc2[N+](=O)[O-])s1)NCC1CCCO1 (centres undefined),4,6%,11%,40,13µM*,21%
Cc1nc([N+](=O)[O-])c(Br)n1Cc1ccccc1,-2,0%,-3%,-18,-13%,?
CCC(C)NC(=O)c1ccccc1NC(=O)c1ccc(CSc2ccccc2)cc1 (centres undefined),-4,-4%,2%,-9,0%,12µM*
O=C(CN1CCC(O)(c2ccc3c(c2)OCO3)CC1)OC1CCCCC1,-2,0%,1%,-6,3%,0%
CCOCCCNC(=O)C1CCC(CNS(=O)(=O)c2cccc3nsnc23)CC1 (centres undefined),-2,5%,-5%,9,3.7µM*,2%
CS(=O)(=O)N1CCN(c2nc(-c3ccccc3)cs2)CC1,27*,6%,10%,64,?,20%
N#Cc1cncc(C#Cc2ccccc2)c1,8.8*,1%,-44%,17,?,20%
NC(=O)c1ccc(NC(=O)CSc2nc3ccccc3c(=O)n2CCCN2CCOCC2)cc1,nt,1%,nt,nt,-28%,-27%
COc1cc(OC)cc(C(=O)Nc2cccc(C(C)=O)c2)c1,25*,0%,-12%,48*,-19%,?
Cc1ccc(C(C(=O)NCc2ccco2)N(Cc2ccco2)C(=O)CNC(=O)c2ccco2)cc1 (centres undefined),6,-10%,-7%,4,6.6µM*,-5%
Brc1ccc(Nc2nc(-c3cccnc3)cs2)cc1,54*,-15%,nt,121*,10%,6%
CCN(CC(=O)NC(=O)NCc1ccccc1)Cc1ccccc1,1,-6%,5%,-6,11%,25%
COc1ccc([N+](=O)[O-])cc1NC(=O)COC(=O)c1ccc(O)cc1,-2,1%,-1%,-1,0%,39%
COc1ccc2c(c1)CCN=C2Cc1ccc(OC)c(OC)c1,-3,9%,7%,-3,13µM*,?
Cc1ccc2cc(C#N)c(N3CCCN(C(=S)NCCCN(C)C)CC3)nc2c1,-7,2%,2%,-13,?,10µM*
Nc1c2c(nc3sc4c(c13)CCCC4)-c1ccccc1CC2,50*,-2%,2%,97*,i,-27%
SMILES,CHX counter,SARS PLpro yeast,NS1 function inh,Shiga inhibitor,Pf growth 96h,Pf growth 48h
O=C1NC(c2ccccc2)=CC(c2ccccc2O)N1 (centres undefined),nt,0%,nt,nt,16%,7%
CC(=O)NC(CC(=O)OCC(=O)N1CCN(S(=O)(=O)c2ccc(Cl)cc2)CC1)c1ccccc1 (centres undefined),nt,0%,nt,nt,-12%,4%
O=C(COc1ccccc1)Nc1ccc(N2CCCCC2)cc1,nt,1%,nt,nt,21%,0%
OCCC1CN(Cc2ccccc2OC2CCCC2)CCN1Cc1ccsc1 (centres undefined),-1,0%,4%,-21,22%,?
CCCN(CC(=O)Nc1ccccc1OC)C(=O)CCNC(=O)c1ccccc1OC,nt,-12%,nt,nt,1%,-7%
Cc1nc2ccc(NC(=O)c3cccc(S(=O)(=O)N4CC(C)OC(C)C4)c3)cc2s1 (centres undefined),-1,1%,3%,-9,8.3µM*,nt
Cc1ccc(O)c(CNc2cccc3cccnc23)c1,5,-5%,-40%,32,?,?
FC(F)(F)Oc1ccccc1-c1nnc(-c2cccc(C(F)(F)F)c2)o1,-2,2%,0%,-7,-12%,0%
COc1ccc(C2CC(c3ccccc3)Oc3ccc(C(C)(C)C)cc32)cc1 (centres undefined),9,nt,nt,23,nt,nt
O=C(Nc1ccc(F)cc1F)c1cc(-c2ccc3c(c2)OCO3)on1,2,1%,-8%,52,106%,85%
CCc1ccc(CNC(=O)CN2C(=O)COc3ccccc32)cc1,7,-1%,-1%,24,?,23%
CC(C)=CC(=O)NCCc1ccccc1,45*,nt,-17%,93*,nt,211%
COc1ccc(N2CCN(C(=O)c3ccc4c(=O)n(Cc5ccc6c(c5)OCO6)c(=O)[nH]c4c3)CC2)cc1,-3,-1%,8%,2,13%,0%
CCOc1ncccc1C(=O)Nc1nnc(C)s1,0,-2%,nt,22,57%,-15%
Cc1cccc(OCc2nnc(SCC(=O)c3cccs3)n2C)c1C,21*,8%,-64%,39,8.3µM*,-23%
O=C(NC(=S)Nc1ccc2oc(-c3ccncc3)nc2c1)c1ccccc1F,-2,-1%,7%,-6,-22%,25%
CCCCCN(C(=O)CCC(=O)OCC(=O)N(CC)C1CCCCC1)c1c(N)n(CCCC)c(=O)[nH]c1=O,nt,-1%,nt,nt,-4%,-5%
CC(C)C(NC(=O)c1ccccc1NC(=O)c1ccccc1)C(=O)NNC(=O)c1ccncc1 (centres undefined),1,1%,1%,-4,?,?
CC1CCCCN1C(=O)C(=O)c1cn(CC(=O)N2CCCCCC2)c2ccccc12 (centres undefined),-1,-7%,0%,-6,13µM*,?
CCC(C(=O)NCc1ccc(C)cc1)c1ccccc1 (centres undefined),4,4%,-17%,nt,15µM*,-22%

# Compound activity as filed in PubChem BioAssay.
